HCMV inh: blocks human cytomegalovirus replication | HFF cells, HCMV-luciferase reporter, 72 h; stronger effect = lower value | activity change, negative = inhibition, % at 57.5 µM | 410,000 compounds, 4.5% hits | AID 1259415; in the data active = activity change below about -60%; inconclusive = no clear call, values can overlap the other calls; inactive = above about -39%
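HFF cells seeded 16 h at 37C, treated with compounds, infected with luciferase-reporter HCMV at MOI 1 PFU/cell; luciferase read at 72 h post infection, normalized to buffer-only and Salinomycin controls.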
HCV inh: blocks hepatitis C virus | Huh7.5.1 HCVcc-Cre infection, luciferase reporter, 44 h | Potency, µM (highest dose often 41.8 µM), for the others: top-dose activity change, negative = inhibition, actives largely listed as inhibitors | 340,000 compounds, 3.4% hits; note: potency is the fitted concentration of half-maximal effect
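Whole-lifecycle infectious HCVcc-Cre system; cells 1,000/well, compound then virus (~0.5 moi) added 4 h after plating, 44 h culture. Luciferase read 15 sec following 15 min substrate incubation, room temp.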
Marburg entry inh: inhibitors of Marburg virus binding or cell entry; Marburg virus pseudotyped entry inhibition, cell reporter; Potency, µM (top dose mostly 37.8 µM), inactives show top-dose activity change, negative = inhibition, hits mostly inhibitors; 300,000 compounds, 1.8% hits; AID 540276; calls by dose curve; tested in HEK293 cells; note: potency is the fitted concentration of half-maximal effect
LASV entry inh: inhibitors of Lassa virus binding or cell entry. Lassa virus pseudotype entry inhibition, cell reporter. Potency, µM (doses to about 37.9 µM), for inactives: at the highest dose activity change, negative = inhibition, most hits filed as inhibitors. 300,000 compounds, 1.2% hits; calls by dose curve; tested in HEK293 cells; note: potency is the fitted concentration of half-maximal effect; nearly all actives have a fitted effect of over 50% in size
FMDV antiviral: foot and mouth disease virus antiviral activity; Potency, µM (top dose mostly 57.9 µM), for inactives: at the top dose activity change, negative = inhibition, hits mostly inhibitors; FMDV antiviral cell-based qHTS; 410,000 compounds, 1.2% hits; calls by dose curve; tested in HEK293T cells; note: read-out not given here; potency is the fitted concentration of half-maximal effect; nearly all actives have a fitted effect of over 45% in size
Giardia FBPA inh: Giardia lamblia aldolase inhibition | A8B2U2 | purified Giardia FBPA | Potency, µM (titrated, usually from 59.6 µM), for inactives: at the highest dose activity, negative = inhibition, actives largely listed as inhibitors | 290,000 compounds, 0.71% hits | AID 2451; note: potency is the fitted concentration of half-maximal effect; nearly all actives have a fitted effect of over 55% in size
Target sequence (A8B2U2 whole entry, looked up): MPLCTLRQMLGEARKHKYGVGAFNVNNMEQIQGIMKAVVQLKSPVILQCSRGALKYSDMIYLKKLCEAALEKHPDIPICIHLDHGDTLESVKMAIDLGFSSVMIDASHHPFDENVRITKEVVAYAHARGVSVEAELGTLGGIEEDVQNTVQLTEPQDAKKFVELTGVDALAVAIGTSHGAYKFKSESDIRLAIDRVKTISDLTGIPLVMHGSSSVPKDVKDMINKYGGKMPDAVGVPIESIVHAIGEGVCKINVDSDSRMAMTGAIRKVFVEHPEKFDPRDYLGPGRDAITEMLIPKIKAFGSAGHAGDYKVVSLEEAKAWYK
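Giardia FBPA (40 nM reagent) was preincubated 10 min at RT with compound (up to 57.5 uM final), then substrate plus GAPDH/TPI/NAD/arsenate coupling system with diaphorase/resazurin was added; resorufin fluorescence (525/598 nm) was read after 20 min.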
Active calls of the source: *; ? = inconclusive; nt = no result shown; [ ] = remark or other dose. This is a sample that favours compounds with a hit; in the whole collection about 8.3% have one here. Unless noted, calls come from the whole dose curve; as a rule, active = well fitted curve in the direction sought with a large enough effect; inconclusive = small, poorly fitted or top-dose-only effect, or another doubt; inactive = no such curve, though single readings can be large; an effect the other way counts as inactive or inconclusive. % is set by controls: 0 for no effect and ±100 for the full control effect.

SMILES	HCMV inh	HCV inh	Marburg entry inh	LASV entry inh	FMDV antiviral	Giardia FBPA inh
Cc1cc(/C=N/n2cnnc2)c(C)n1-c1ccc(OCc2ccccc2F)cc1	-93*	?	?	?	nt	2%
CCOC(CCn1c(SCc2cccc([N+](=O)[O-])c2)nc2ccccc2c1=O)OCC	16	?	?	4%	?	1%
CC(=O)Nc1cccc(C(=O)/C=C/c2ccc(/C=C/C(=O)c3cccc(NC(C)=O)c3)cc2)c1	-88*	?	nt	nt	nt	8%
Fc1ccc(-c2cc(-c3nc(-c4ccccc4)no3)[nH]n2)cc1	-29	nt	nt	?	46%	nt
CCCCNc1nc(C#N)nc(Nc2ccccc2)n1	nt	nt	nt	nt	nt	-1%
O=S(=O)(c1cccc(Cl)c1)N1CCCC1	-107*	13%	27%	11%	7%	-10%
Cc1cnc(CNc2ncncc2-c2c(C)noc2C)cn1	nt	nt	nt	nt	-7%	-8%
CC(=O)c1ccc(OCc2cc(C(=O)N(C)CCOc3ccc(C)cc3)no2)cc1	92	13µM*	nt	nt	0%	nt
Cc1cc(C)n2nc(C(=O)N/N=C/c3c4ccccc4cc4ccccc34)nc2n1	-76*	-23%	?	?	?	4%
Fc1ccccc1N1CCN(c2ncnc3c2nc2n3CCCC2)CC1	-63*	nt	nt	-2%[46.1 µM]	?	nt
Fc1ccc(NC(=S)NCCc2ccc(Cl)cc2)cc1	-69*	8%	?	20%	27%	0%
O=C(O)Cn1c(=O)c2c(c3ccccc31)CCC2	-5	31%	3%[46.1 µM]	-24%[46.1 µM]	1%	-4%
COc1ccc2[nH]cc(CCNc3ncnc4ccc(-c5c(C)noc5C)cc34)c2c1	nt	nt	nt	nt	-17%	5%
O=C1NCCN1C(=O)N1CCC[C@@H]1c1noc2cc3ccccc3cc12	3	nt	nt	nt	nt	nt
C[C@@H]1Cc2ccccc2N1NC(=O)c1ccc(Cl)c(S(N)(=O)=O)c1	nt	nt	5%	nt	nt	nt
COc1ccc(C2CC2/C(=N/O)c2ccccn2)cc1 (centres undefined)	-3	-6%	7%[46.1 µM]	4%	35%	?
CC1CCCN(C(=O)c2cc3ccc4cccnc4c3[nH]2)C1 (centres undefined)	-81*	nt	nt	-14%[46.1 µM]	14µM*	nt
C[C@H]1CC[C@@H]2N(C1)C[C@H]1[C@@H]3C[C@H]4[C@@H](C/C(=N\O)[C@H]5C[C@@H](O)CC[C@@]54C)[C@@H]3CC[C@H]1[C@]2(C)O	nt	nt	nt	nt	-7%	7%
O=C(O)Cc1nn(Cc2ccc(Cl)cc2)c(=O)c2ccccc12	-69*	12%	?	-10%	-8%	-4%
O=C(NCCc1ccc(F)cc1)Nc1ccc([N+](=O)[O-])cc1	-14	?	?	28%[46.1 µM]	2%	nt
O=[N+]([O-])c1ccc(N=Nc2c(Cl)cc(O)cc2Cl)cc1	-100*	5µM*	nt	nt	?	1%
CCc1ccc2[nH]c3nc(SCC(=O)NCC4CCCO4)nnc3c2c1 (centres undefined)	?	?	?	nt	-23%	-5%
Cc1cccc(NC(=O)CCc2ccc(N3C(N)=NC(N)=NC3(C)C)cc2)c1	-99*	nt	nt	nt	-21%	nt
CCOC(=O)C1CCN(S(=O)(=O)c2cc(-c3onc(C)c3C)ccc2OC)CC1	23	nt	nt	-2%[46.1 µM]	-10%	nt
COc1ccc(S(=O)(=O)Nc2ccc3c(c2)N(C(C)=O)CCC3)cc1OC	-3	28%	3%	6%	34%	nt
CC(=O)Nc1ccc(SCC(=O)c2cc(C)n(-c3ccccc3F)c2C)cc1	-95*	?	6.5µM*	?	?	-17%
Cc1cc(NO)c(C(C)C)cc1N=O	-65*	?	-27%	15%	22µM*	8%
Clc1ccc(-c2cc(-c3nnc4n3CCCCC4)c3ccccc3n2)cc1	-72*	11%	-7%	6%	?	3%
Cc1cc(Cl)ccc1OCc1cc(=O)n2c3c(sc2n1)CCCC3	-6	nt	-3%[46.1 µM]	-20%[46.1 µM]	0%	nt

High-throughput results: PubChem BioAssay, National Center for Advancing Translational Sciences (NCATS)
